Measured values reported in PubChem BioAssay (NCATS).
Values without a mark were called inactive. Inconclusive results are not listed. A call without a number means that no potency is given here. Calls of active or inactive are those of the source. Unless noted, calls follow the shape of the dose curve; as a rule, active = well fitted curve in the direction sought with a large enough effect; inconclusive = small, poorly fitted or top-dose-only effect, or another doubt; inactive = no such curve, though single readings can be large; an effect the other way counts as inactive or inconclusive.

Experiments:
[1] = Cell Viability - Jurkat (AID 426;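 active = dose-dependent loss of cell ATP signal giving a full or clear fitted curve, ranked by lower potency value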; also: potency is read from the fitted curve at half-maximal effect); details: qHTS
Summary of the method: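 Cells of the human T-cell leukemia line Jurkat (E6-1) are seeded at 5000 per well, treated with compound across a concentration range for 40 hours at 37 °C, then lysed with CellTiter-Glo; luminescence reports ATP.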

[2] = Cell Viability - Hek293 (AID 427;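 active = compounds whose dose-response curve shows a full or clear partial loss of cell viability, called from curve shape rather than a numeric limit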;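 also: potency is read from the fitted curve at half-maximal effect; cells exposed to compound for 40 hours at 37 °C before reading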); details: qHTS
Summary of the method: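 HEK293 cells in complete medium were exposed to compound for 40 hr at 37 °C, then cellular ATP was read by CellTiter-Glo luminescence. Data were normalized to DMSO (basal) and 100 uM tamoxifen (100% inhibition), and AC50 came from Hill fits.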

[3] = Cell Viability - H-4-II-E (AID 543); details: H-4-II-E rat hepatoma viability; series mostly up to 92.2 µM; also: nearly all actives have a fitted effect of over 35% in size; also: potency is read from the fitted curve at half-maximal effect
Summary of the method: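 Cells seeded at 1500 per well and rested 5 hr; compounds added; 40 hr incubation at 37 °C; CellTiter-Glo added, 20 min at room temperature; luminescence read. Hill-equation fits gave AC50.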

[4] = Cell Viability - SH-SY5Y (AID 544); details: SH-SY5Y neuroblastoma cell viability; series mostly up to 92.2 µM; also: nearly all actives have a fitted effect of over 55% in size; also: potency is read from the fitted curve at half-maximal effect
Summary of the method: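 Cells were plated at 1500 per well and allowed 5 hr at 37 °C. Compounds were added across a concentration range and incubated 40 hr at 37 °C. CellTiter-Glo was added for 20 min at room temperature before luminescence reading.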

[5] = Cellular Toxicity (caspase-3) N2a (AID 665); details: N2a cells, luminescence, normalized: DMSO 0%, 10 µM staurosporine 100%; series mostly up to 92.2 µM;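 also: compound exposure lasted 16 h at 37 °C before readout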
Summary of the method: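 Caspase-3/7 activation, measured as increased luminescence from aminoluciferin release, is quantified in mouse N2a cells exposed to compounds for 16 h. Values are normalized to DMSO and 10 uM staurosporine, with AC50 derived by Hill modelling.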

[6] = Cellular Toxicity (caspase-3) NIH 3T3 (AID 666); details: NIH 3T3 caspase-3 activation, apoptosis/toxicity, 0% DMSO, 100% is 100 µM tamoxifen; series mostly up to 92.2 µM;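 also: caspase signal read after 16 h compound exposure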
Summary of the method: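 Cells were plated at 1000 per well and incubated 5 hr at 37°C, then compound was added for 16 hr. Caspase-Glo 3/7 reagent followed for 20 min at room temperature before luminescence was read.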

[7] = Cell Viability - LYMP1-003 - Assay at 40 hr (AID 964); details: LYMP1-003 lymphoblastoid viability; series mostly up to 92.2 µM; also: nearly all actives have a fitted effect of over 60% in size; also: potency is read from the fitted curve at half-maximal effect
Summary of the method: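 Luminescent ATP signal (CellTiter-Glo) served as the viability read-out after 40 hr compound treatment of human lymphoblastoid LYMP1-003 cells at 37 C. Decreases in ATP were fitted with the Hill equation to give AC50.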

[8] = Cell Viability - LYMP2-005 (AID 967); details: LYMP2-005 lymphoblastoid cell viability; series mostly up to 92.2 µM; also: potency is read from the fitted curve at half-maximal effect
Summary of the method: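 Steps: seed 2500 LYMP2-005 cells/well, incubate 5 h at 37 C, add compound, incubate 24 h at 37 C, add CellTiter-Glo, wait 30 min at RT, read luminescence. Concentration-response data fitted to Hill equation for AC50.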

[9] = Cell Viability - LYMP2-011 (AID 969); details: LYMP2-011 lymphoblastoid cells viability; series mostly up to 92.2 µM; also: nearly all actives have a fitted effect of over 60% in size; also: potency is read from the fitted curve at half-maximal effect
Summary of the method: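 In this qHTS cytotoxicity format, compounds are tested across concentrations on human lymphoblastoid cells in complete medium for 24 hours at 37 C. Viability is taken as cellular ATP measured by luciferase luminescence.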

[10] = Cell Viability - LYMP2-013 (AID 970); details: LYMP2-013 lymphoblastoid cells viability; series mostly up to 92.2 µM; also: nearly all actives have a fitted effect of over 55% in size; also: potency is read from the fitted curve at half-maximal effect
Summary of the method: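 Cytotoxicity is scored as a concentration-dependent drop in intracellular ATP in human lymphoblastoid cells after 24 hr compound exposure at 37 C. ATP is quantified by luciferase luminescence, and AC50 values come from Hill-equation modeling.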

[11] = Cell Viability - LYMP2-017 (AID 972); details: LYMP2-017 lymphoblastoid cell viability; series mostly up to 92.2 µM; also: nearly all actives have a fitted effect of over 55% in size; also: potency is read from the fitted curve at half-maximal effect
Summary of the method: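 Cytotoxicity is scored as a concentration-dependent drop in cellular ATP in a human lymphoblastoid line after 24 hr treatment at 37 C. Values are AC50s from Hill-equation modelling.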

[12] = Cell Viability - LYMP2-007 (AID 979); details: LYMP2-007 lymphoblastoid cell viability; series mostly up to 92.2 µM;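 also: cells exposed to compound for 24 h before reading; nearly all actives have a fitted effect of over 60% in size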; also: potency is read from the fitted curve at half-maximal effect
Summary of the method: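 Cells are seeded at 2500 per well and rested 5 hr. Compounds are then added over a concentration series for 24 hr at 37 C. CellTiter-Glo is added for 30 min at room temperature before luminescence reading.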

[13] = Cell Viability - LYMP2-010 (AID 981); details: LYMP2-010 lymphoblastoid cell viability, qHTS; series mostly up to 92.2 µM; also: nearly all actives have a fitted effect of over 55% in size; also: potency is read from the fitted curve at half-maximal effect
Summary of the method: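 Steps: seed 2500 LYMP2-010 cells per well; incubate 5 hr at 37 C; add compound; incubate 24 hr at 37 C; add CellTiter-Glo, wait 30 min at room temperature; read luminescence. Concentration-response fitted to Hill equation for AC50.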

[14] = Cell Viability - LYMP2-012 (AID 982); details: LYMP2-012 lymphoblastoid cell viability qHTS; series mostly up to 92.2 µM; also: potency is read from the fitted curve at half-maximal effect
[15] = Cell Viability - LYMP2-018 (AID 985); details: LYMP2-018 lymphoblastoid cells, viability (qHTS); series mostly up to 92.2 µM; also: nearly all actives have a fitted effect of over 50% in size; also: potency is read from the fitted curve at half-maximal effect
Summary of the method: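 Seed 2500 lymphoblastoid cells per well, incubate 5 hr at 37 C, add compound and incubate 24 hr at 37 C, add CellTiter-Glo, wait 30 min at room temperature, then read luminescence.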

[16] = Cell Viability - LYMP2-022 (AID 987); details: LYMP2-022 lymphoblastoid cell viability; series mostly up to 92.2 µM; also: nearly all actives have a fitted effect of over 55% in size; also: potency is read from the fitted curve at half-maximal effect
Summary of the method: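 Cells were seeded at 2500 per well, rested 5 hr at 37 C, and treated with titrated compounds for 24 hr at 37 C. Cellular ATP was then quantified by luciferase luminescence, and AC50 values were derived from Hill-modelled concentration-response curves.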

[17] = Cell Viability - LYMP2-024 (AID 988); details: LYMP2-024 lymphoblastoid cell viability; series mostly up to 92.2 µM; also: nearly all actives have a fitted effect of over 60% in size; also: potency is read from the fitted curve at half-maximal effect
Summary of the method: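 qHTS cytotoxicity, human lymphoblastoid line, complete medium; 24 h cpd treatment, 37 C; CellTiter-Glo ATP luminescence readout; tetraoctylammonium bromide positive control; AC50 via Hill fit.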

[18] = Cellular Toxicity (caspase-3) Jurkat (AID 655); details: Jurkat caspase-3 activation, luminescence, DMSO = 0%, tamoxifen = 100%; at 92.2 µM (top of the series);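 also: cells exposed to compound for 16 h at 37 °C before reading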
Summary of the method: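 Luminescent caspase-3/7 readout (aminoluciferin substrate cleavage) in human T-cell leukemia Jurkat cells after 16 hr compound exposure. Concentration-response normalized to DMSO and 100 uM tamoxifen; AC50 by standard Hill equation.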

[19] = Cell Viability - LYMP2-001 (AID 921); details: LYMP2-001 lymphoblastoid cell viability; series mostly up to 92.2 µM; also: nearly all actives have a fitted effect of over 70% in size
Summary of the method: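 CellTiter-Glo luminescence (intracellular ATP) after 24 hr compound exposure at 37 C, 2500 lymphoblastoid cells/well in complete medium. AC50 fitted with standard Hill equation; tetraoctylammonium bromide positive control.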

[20] = MultiTox-Fluor Cytotoxicity Assay - LYMP1-001 - Dead Cells (AID 946); details: LYMP1-001 lymphoblastoid cells, dead-cell protease fluorescence; series mostly up to 92.2 µM
Summary of the method: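 LYMP1-001 lymphoblastoid cells (2500/well) treated 16 h at 37 C. Dead-cell protease cleavage of bis-AAF-R110 read at Ex/Em 485/520. Normalized to DMSO and 15 uM tetraoctylammonium bromide; AC50 from Hill fits.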

| SMILES | Potency [1] | Potency [2] | Potency [3] | Potency [4] | outcome [5] | outcome [6] | Potency [7] | Potency [8] | Potency [9] | Potency [10] | Potency [11] | Potency [12] | Potency [13] | Potency [14] | Potency [15] | Potency [16] | Potency [17] | caspase-3 activation [18] | Potency [19] | Potency [20] |
| --- | --- | --- | --- | --- | --- | --- | --- | --- | --- | --- | --- | --- | --- | --- | --- | --- | --- | --- | --- | --- |
| NC1=NC(S)C2N=CN=C2N1 (stereo unspecified) | 0.0486 µM (active) | 1.39 µM (active) | 0.398 µM (active) | 12.6 µM (active) | inactive | inactive | 1.58 µM (active) | 12.6 µM (active) | 20 µM (active) | 20 µM (active) | 12.6 µM (active) | 15.8 µM (active) | 12.6 µM (active) | 7.94 µM (active) | 7.94 µM (active) | 12.6 µM (active) | 12.6 µM (active) | – | – | – |
| C=CCOC(=O)c1ccccc1C(=O)OCC=C | > 92 µM | > 92 µM | inactive | inactive | inactive | inactive | inactive | inactive | inactive | inactive | inactive | inactive | inactive | inactive | inactive | inactive | inactive | -1.58% | inactive | inactive |
| S=C1NC=NC2N=CNC12 (stereo unspecified) | 0.128 µM (active) | 1.03 µM (active) | 0.158 µM (active) | – | – | inactive | 1.58 µM (active) | inactive | inactive | inactive | inactive | inactive | inactive | inactive | inactive | inactive | inactive | 20.1% | inactive | inactive |
| O=C1c2ccccc2C(=O)C1c1ccc2ccccc2n1 | – | – | – | inactive | inactive | – | inactive | inactive | inactive | inactive | inactive | 39.8 µM (active) | inactive | inactive | inactive | inactive | inactive | -10.4% | inactive | inactive |
| Cc1ccc([N+](=O)[O-])c(C)c1 | > 92 µM | > 92 µM | inactive | inactive | inactive | inactive | inactive | inactive | inactive | inactive | inactive | inactive | inactive | inactive | inactive | inactive | inactive | 0.882% | inactive | inactive |
| CCCCCCCCCCCCCCC1CO1 (stereo unspecified) | > 92 µM | > 92 µM | inactive | inactive | inactive | inactive | inactive | inactive | inactive | inactive | inactive | inactive | inactive | inactive | inactive | inactive | inactive | 0.846% | inactive | inactive |
| CN(C)CCCCCCN(C)C | > 92 µM | > 92 µM | inactive | inactive | inactive | inactive | inactive | inactive | inactive | inactive | inactive | inactive | inactive | inactive | inactive | inactive | inactive | -2.92% | inactive | inactive |
| O=C(O)CC(C(=O)O)C(CC(=O)O)C(=O)O (stereo unspecified) | > 92 µM | > 92 µM | inactive | inactive | inactive | inactive | inactive | inactive | inactive | inactive | inactive | inactive | inactive | inactive | inactive | inactive | inactive | -0.624% | inactive | inactive |
| C1OCOCO1 | > 92 µM | > 92 µM | inactive | inactive | inactive | inactive | inactive | inactive | inactive | inactive | inactive | inactive | inactive | inactive | inactive | inactive | inactive | 2.97% | inactive | inactive |
